The values that follow come from PubChem BioAssay AID1987 (The Scripps Research Institute Molecular Screening Center, 2009).

Values joined by “and” are separate entries in the source; they are usually repeats but may differ in a detail not shown here. Identical values can stand only once. The campaign covered roughly 320,000 compounds. About 560 (0.17%) were called active. The sample as a whole holds a higher share of actives than the screen did. Unmarked numbers belong to inactive results.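 The calls were made as follows: active = inhibition above the campaign's mean inhibition across all tested compounds plus 3 SD (cut at about 9.5% in these data); inactive = the rest.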

The term inhibition denotes the relative decrease from the control value, in per cent.

Serine/threonine-protein phosphatase 5 (Homo sapiens), sequence (P53041 whole entry, looked up): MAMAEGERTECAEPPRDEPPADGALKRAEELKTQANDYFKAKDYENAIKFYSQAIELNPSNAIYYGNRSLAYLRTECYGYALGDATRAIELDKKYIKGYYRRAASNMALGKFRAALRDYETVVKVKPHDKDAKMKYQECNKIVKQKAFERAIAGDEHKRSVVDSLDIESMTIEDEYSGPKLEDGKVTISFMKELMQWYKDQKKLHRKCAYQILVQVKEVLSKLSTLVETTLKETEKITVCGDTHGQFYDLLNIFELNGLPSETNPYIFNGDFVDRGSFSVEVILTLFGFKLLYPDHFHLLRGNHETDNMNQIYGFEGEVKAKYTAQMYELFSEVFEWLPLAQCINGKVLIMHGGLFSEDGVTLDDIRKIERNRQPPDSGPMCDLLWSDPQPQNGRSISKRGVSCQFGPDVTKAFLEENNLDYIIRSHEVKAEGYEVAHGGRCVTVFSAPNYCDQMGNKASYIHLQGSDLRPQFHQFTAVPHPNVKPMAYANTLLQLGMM

This test addresses Serine/threonine-protein phosphatase 5 (Homo sapiens) (UniProt P53041). Description: inhibition of human PP5 catalytic activity – biochemical, fluorescence, primary screen (AID 1987).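 Also: 0% = DMSO only and 100% = 100 µM cantharidin control.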 The note with it: purified PP5c, OMFP substrate fluorescence; at 6.7 µM; hits give high values.
Regarding `COc1cccc(OC)c1CN(C)C(=O)c1cnccc1C(F)(F)F`, the inhibition was 0.42%.

On to `O=C1[C@H]2[C@@H](c3ccc(Cl)cc3)N3C(=O)N(c4cccc(F)c4)C(=O)[C@@]3(Cc3ccccc3)[C@H]2C(=O)N1C1CCCCC1`, for which the inhibition was 2.69%.

As to `O=C(NN1C(=O)C2C3C=CC(O3)C2C1=O)c1ccncc1` (centres undefined), the inhibition was -0.72%.

Take `CN1CC(=O)N=C1N`: the inhibition was 2.26% and -0.51%.

Regarding `CCC(C(=O)NCCC(C)C)N(Cc1ccccc1Cl)C(=O)c1snc(C(N)=O)c1N` (centres undefined), the inhibition is -2.16%.

For `CCCCn1c(N)c(N(CCC(C)C)C(=O)COC(=O)c2cccnc2OCC)c(=O)[nH]c1=O`, the inhibition is 0.18%.

Take `N#CCc1c(C#N)c(N)nc(N2CCCC2)c1C#N`: the inhibition was 2.12%.

Consider `O=C(NCCCN1CCOCC1)c1ccc2c(c1)N(Cc1cccc(F)c1)C(=O)c1ccccc1S2`, for which the inhibition is -0.03%.

With `COc1cc(/C=C2/SC(=S)N(Cc3ccccc3)C2=O)cc(OC)c1O`, the inhibition was 10.8% (active).

`CC(=O)N1CCOc2ccc(S(=O)(=O)N3CCC(C(=O)Nc4ccccc4F)CC3)cc21`: the inhibition is -2.25%.

Regarding `C=CCOc1ccc(/C=C/C(=O)OCC(=O)NCC2CCCO2)cc1` (centres undefined), the inhibition was -0.48%.

Consider `N#Cc1ccc(CN2CCN(CC(=O)Nc3ccccc3C(=O)NC3CC3)CC2)cc1`, for which the inhibition was -0.41%.

Regarding `Cc1cccc(S(=O)(=O)N2CN(CC3CCCO3)c3nc4ccccc4nc32)c1` (centres undefined), the inhibition is 3.91%.

On to `CCCCN(CCCC)CCCNC(=O)CN1C(=O)COc2ccc(S(=O)(=O)N3CCC(C)CC3)cc21`, for which the inhibition was -1.56%.

As for `Cc1nnc(SCC(=O)Nc2ncc3c(n2)CC(C)(C)CC3=O)s1`, the inhibition was 2.93%.

In the case of `C/C(N)=C(/C#N)C(=O)COC(=O)c1cc(-c2ccc(C)cc2)nc2ccccc12`, the inhibition is 3.74%.

For `O=C(COc1ccccc1)Nc1ccc(F)cc1`, the inhibition was 0.71%.

With `COc1ccc(NC(=O)C2C3CCC(O3)C2C(=O)O)cc1OC` (centres undefined), the inhibition was 76.2% (active).

Take `CCOc1cnc(-c2c(-c3ccccc3Cl)noc2C)o1`: the inhibition is 3.98%.

Consider `CCN1CCN(CCNC(=O)c2ccc(/C=C3/Sc4ccccc4N(Cc4cccc(C)c4)C3=O)cc2)CC1`, for which the inhibition is 10.1% (active).

In the case of `Cc1cccc(CCNC(=O)Cn2ncc3c([nH]c4ccc(C)cc43)c2=O)c1`, the inhibition was -2.46%.

Consider `CNC(=S)NNC(=O)c1oc2nc(-c3ccccc3)cc(-c3ccco3)c2c1N`, for which the inhibition was 15% (active).

Consider `N#C/C=C\Oc1ccc(Cl)cc1N`, for which the inhibition was -0.64%.

For the compound `COC(=O)CCCC1=CC2=CC(=O)C(C)(OC(=O)c3cccs3)C(=O)C2=CN1CC1CC1` (centres undefined), the inhibition was 5.3%.

As to `O=c1[nH]c(-c2ccccc2)c(-c2ccccc2)[nH]1`, the inhibition was 0.4%.

As for `Cn1c(N)c(C(=O)COC(=O)COc2ccc(Cl)cc2)c(=O)n(C)c1=O`, the inhibition is 1%.

As to `COc1ccc(NC(=O)COC(=O)CNC(=O)C2CCCCC2)cc1`, the inhibition is -1.03%.

For the compound `Cc1ccc(N2CC(C(=O)N3CCC4(CC3)CC(=O)c3ccccc3O4)CC2=O)cc1C` (centres undefined), the inhibition was -1.86%.

For the compound `CCC(C(=O)Nc1ncccn1)(C(F)(F)F)C(F)(F)F`, the inhibition is -2.46%.

In the case of `CCCCCC1CCC(c2nnc(SCC(C)=O)o2)CC1` (centres undefined), the inhibition was 2.41%.

`Nc1nnc(SCC(=O)OCc2ccc(Cl)c(Cl)c2)s1`: the inhibition was 1.15%.

Turning to `COc1ccc(S(=O)(=O)N2CCN(C(=O)c3cc(C)oc3C)CC2)cc1`, the inhibition is 0.44%.

On to `NNC(=O)c1oc2nc(-c3ccccc3)cc(-c3ccco3)c2c1N`, for which the inhibition was -0.37%.

For the compound `N#Cc1c(-c2ccccc2)c(-c2ccccc2)n[nH]c1=O`, the inhibition was -1.11%.

In the case of `CSCC[C@H](NC(=O)N1CCn2c1nc1ccccc12)C(=O)NCc1ccc2c(c1)OCO2`, the inhibition is -0.3%.

Take `COc1ccc(CCNC(=S)NC(=O)/C=C/c2ccc(C)cc2)cc1OC`: the inhibition was 1.62%.

As to `CSCc1ccc(C(=O)Nc2cc(C)cc(C)c2)cc1`, the inhibition is -1.23%.

Turning to `O=C(CN(CC1CCCO1)C(=O)CNS(=O)(=O)c1ccc(Cl)cc1)NCc1ccccc1` (centres undefined), the inhibition was -1.95%.

As to `Cc1ccc(NC2=NC(c3ccccc3)n3c(nc(C)cc3=O)N2)cc1` (centres undefined), the inhibition was 0.48%.

Take `CCOC(=O)Nc1ccc2c(c1)N(C(=O)CCN1CCN(CCO)CC1)c1ccccc1CC2`: the inhibition was 2.46%.

As for `COc1ccc2c(c1)C(=O)Nc1cc(Cl)ccc1N2`, the inhibition was -0.62%.

With `Cc1cccc(N(C(=O)c2csnn2)C(C(=O)NCc2ccccc2)c2ccncc2)c1` (centres undefined), the inhibition was 1.82%.

For `Oc1c(C(c2ccccn2)N2CCOCC2)ccc2cccnc12` (centres undefined), the inhibition is 11.2% (active).

Turning to `COc1cc(C(F)(F)F)c(C(=O)N(C)c2ccc(Cl)cc2)cn1`, the inhibition was 11.3% (active).

For the compound `O=C1[C@H]2[C@@H](c3ccc(F)cc3)N3C(=O)N(c4ccc(C(F)(F)F)cc4)C(=O)[C@@]3(Cc3ccccc3)[C@H]2C(=O)N1C1CCCCC1`, the inhibition is 5.23%.

Consider `Cc1ccc(S(=O)(=O)N(c2cccc(C)c2)C2CCS(=O)(=O)C2)cc1` (centres undefined), for which the inhibition is 0.29%.

For the compound `Cc1cc(Cl)ccc1OCCCC(=O)NCc1ccccn1`, the inhibition is 1.77%.

`COc1cccc(OCc2nnc3n2N=C(c2ccccc2)C(CC(=O)O)S3)c1` (centres undefined): the inhibition was -0.47%.

Turning to `O=C(OCc1cn(-c2ccc(Cl)c(Cl)c2)nn1)c1ccccc1Cl`, the inhibition was 1.67%.

In the case of `O=C(Nc1ccccc1F)C1C2C=CC3(O2)C1C(=O)N(c1cccnc1)C3C(=O)NC1CCCCC1` (centres undefined), the inhibition is 2.73%.

As to `CNc1nc(-c2ccccc2)cc(-c2ccccc2)n1`, the inhibition was 3.18%.

Consider `COc1ccc(OC)c(C(=O)c2ccc(C(=O)O)cc2)c1`, for which the inhibition was 10.3% (active).

With `CC(C)C[C@H](NC(=O)C1CC(=O)N(c2ccc3c(c2)OCCO3)C1)C(=O)NC1CCCC1` (some centres undefined), the inhibition is -0.77%.

As to `CCOC(=O)c1cnc(COc2ccccc2Cl)[nH]c1=O`, the inhibition is -1.14%.

With `Cc1ccccc1C(=O)NCC(c1ccco1)N1CCc2ccccc21` (centres undefined), the inhibition is -0.08%.

`Cc1ccc(C2=NN(C(=O)COc3ncnc4ccccc34)C(c3ccco3)C2)cc1` (centres undefined): the inhibition is -1.05%.

As to `CC1CC(C)(C)n2c(O)c(N=NC(N)=S)c3cccc1c32` (centres undefined), the inhibition is 3.55%.

As for `COc1ccccc1NS(=O)(=O)c1ccc(C)c(C(=O)NCC(c2ccco2)N(C)C)c1` (centres undefined), the inhibition is -1.06%.

In the case of `Cc1c(CCC(=O)N[C@@H](CC(C)C)C(=O)O)c(=O)oc2c(C)c3oc4c(c3cc12)CCCC4`, the inhibition was -1.14%.

On to `COCCN(C(=O)COC(=O)Cc1cccc(OC)c1)c1c(N)n(Cc2ccccc2)c(=O)[nH]c1=O`, for which the inhibition is -0.76%.

Take `COc1cccc(NC(=O)Nc2nnc(N3CCCCC3C)s2)c1` (centres undefined): the inhibition is 3.58%.

Consider `O=C1C=C(c2cccc(Br)c2)C[C@@H](c2ccc(F)cc2)C1`, for which the inhibition is 2.74%.

On to `Cc1nc(CNS(=O)(=O)c2cc([N+](=O)[O-])ccc2C)cs1`, for which the inhibition is -0.47%.

For `c1ccc(C[C@H]2CNCCN2CCC23CC4CC(CC(C4)C2)C3)cc1`, the inhibition was 1.23%.

Consider `COc1ccccc1NC(=O)COC(=O)COc1ccccc1F`, for which the inhibition is 2.17%.

`COc1ccc(NC(=O)CNC(=O)Cc2ccccc2)cc1OC`: the inhibition is -2.46%.

In the case of `CC1(OC(=O)C2CCCC2)C(=O)C=C2C=C(c3ccc(C#N)cc3)OC=C2C1=O` (centres undefined), the inhibition is -1.54%.

As to `CCOC(=O)Nc1ccc2c(c1)N(C(=O)CCCl)c1ccccc1[S@]2=O`, the inhibition is -0.16%.

In the case of `Cn1cnnc1Sc1ccc(S(C)(=O)=O)cc1[N+](=O)[O-]`, the inhibition is -0.46%.

For `CC(C)OC(=O)c1cc(NC(=O)C2C3CCC(O3)C2C(=O)O)cc(C(=O)OC(C)C)c1` (centres undefined), the inhibition was 55.6% (active).

On to `CN1CCN(C(=O)Cn2c(C(F)(F)F)nc3ccccc32)CC1`, for which the inhibition is 0.08%.

As for `O=C(O)c1cc(S(=O)(=O)Nc2ccc3cn[nH]c3c2)ccc1Br`, the inhibition is 4.94%.

With `C[C@H](NC(=O)c1[nH]cnc1C(=O)Nc1nccs1)c1ccccc1`, the inhibition is 1.13%.

For the compound `O=C(NCCCN1CCCCCC1)C1CC(=O)N(C2CCCC2)C1` (centres undefined), the inhibition is 0.05%.
